Measured values reported in paper PMC7862700, “An all-to-all approach to the identification of sequence-specific readers for epigenetic DNA modifications on cytosine”.

Legend:
Assay in all cases: DAPPL (digital affinity profiling via proximity ligation, sequencing); 10 mM Tris-HCl pH 7.5, 50 mM NaCl, 1 mM DTT, 4% glycerol, room temperature, 30 min; GST-TFs on glutathione beads, 16-mer random dsDNA library, 0.1% formaldehyde crosslink after washing; high values mean tight binding
FEV = molecular target: T1, FEV (Homo sapiens, UniProt Q99581 1-238); details: protein: recombinant; tags: N-terminal GST; dsDNA, one strand shown
T1 sequence: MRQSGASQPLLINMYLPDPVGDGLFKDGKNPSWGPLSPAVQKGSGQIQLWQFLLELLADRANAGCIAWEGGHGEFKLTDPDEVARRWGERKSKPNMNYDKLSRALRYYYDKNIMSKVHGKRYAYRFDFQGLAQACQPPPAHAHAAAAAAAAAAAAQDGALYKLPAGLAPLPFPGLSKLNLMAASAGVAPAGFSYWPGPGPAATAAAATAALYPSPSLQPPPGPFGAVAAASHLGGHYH
Outline: (§1)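 The binding signal reported is, for every hexamer, its read frequency for a factor over its read frequency for the tag-only sample. Reads came from pools of yeast-expressed, GST-fused human transcription factors on glutathione beads, barcoded with DNA and mixed with that sample, which were incubated with 200 nmole of a random double-stranded 16-mer DNA library in Tris/NaCl/DTT/glycerol buffer at room temperature for 30 min. After washing, the pools were crosslinked with 0.1% formaldehyde, proximity-ligated with BsaI/T4 ligase for 1 h at 37 °C, PCR-amplified and sequenced on an Illumina NextSeq500.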

ETV5 = ETV5 (Homo sapiens, UniProt P41161 1-510); details: protein: recombinant; tags: N-terminal GST; dsDNA, one strand shown
Chain of ETV5 (P41161 whole entry): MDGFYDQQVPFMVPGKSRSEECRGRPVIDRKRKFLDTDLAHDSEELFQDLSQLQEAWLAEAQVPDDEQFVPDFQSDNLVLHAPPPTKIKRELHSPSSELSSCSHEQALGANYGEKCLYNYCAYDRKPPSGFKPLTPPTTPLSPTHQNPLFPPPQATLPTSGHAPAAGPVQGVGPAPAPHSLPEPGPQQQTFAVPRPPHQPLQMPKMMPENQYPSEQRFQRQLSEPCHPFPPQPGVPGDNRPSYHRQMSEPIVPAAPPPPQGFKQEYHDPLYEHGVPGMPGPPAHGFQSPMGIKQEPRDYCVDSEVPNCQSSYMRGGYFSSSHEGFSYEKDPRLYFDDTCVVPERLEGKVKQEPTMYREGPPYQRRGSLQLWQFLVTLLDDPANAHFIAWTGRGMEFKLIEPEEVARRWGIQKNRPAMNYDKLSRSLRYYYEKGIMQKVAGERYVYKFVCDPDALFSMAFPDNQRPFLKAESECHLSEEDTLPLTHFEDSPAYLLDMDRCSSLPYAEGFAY
Outline: as §1

HSF1 = HSF1 (Homo sapiens, UniProt Q00613 1-529); details: protein: recombinant; tags: N-terminal GST; chain copies: 3; dsDNA, one strand shown
Chain of HSF1 (Q00613 whole entry): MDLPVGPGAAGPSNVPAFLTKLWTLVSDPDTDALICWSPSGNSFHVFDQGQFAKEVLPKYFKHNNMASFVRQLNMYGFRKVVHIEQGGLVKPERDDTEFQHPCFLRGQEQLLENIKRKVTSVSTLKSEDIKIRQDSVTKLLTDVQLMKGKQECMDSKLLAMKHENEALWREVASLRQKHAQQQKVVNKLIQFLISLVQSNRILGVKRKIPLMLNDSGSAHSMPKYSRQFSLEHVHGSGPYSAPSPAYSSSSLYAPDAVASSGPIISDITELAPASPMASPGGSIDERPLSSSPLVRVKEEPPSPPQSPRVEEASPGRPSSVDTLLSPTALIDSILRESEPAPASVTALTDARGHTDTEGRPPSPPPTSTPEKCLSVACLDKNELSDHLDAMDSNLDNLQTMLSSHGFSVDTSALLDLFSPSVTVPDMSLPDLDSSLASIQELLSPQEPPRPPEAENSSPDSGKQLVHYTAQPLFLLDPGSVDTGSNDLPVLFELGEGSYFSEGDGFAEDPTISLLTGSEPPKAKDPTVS
Outline: as §1

SPIC = molecular target: T2, SPIC (Homo sapiens, UniProt Q8N5J4 1-248); details: protein: recombinant; tags: N-terminal GST; dsDNA, one strand shown
T2 sequence: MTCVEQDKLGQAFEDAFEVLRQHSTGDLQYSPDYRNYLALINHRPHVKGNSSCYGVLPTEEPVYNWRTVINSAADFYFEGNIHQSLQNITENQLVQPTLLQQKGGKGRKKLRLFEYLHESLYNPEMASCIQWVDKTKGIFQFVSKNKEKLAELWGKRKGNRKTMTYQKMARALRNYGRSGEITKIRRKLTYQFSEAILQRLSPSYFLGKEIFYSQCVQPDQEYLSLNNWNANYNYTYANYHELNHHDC
Outline: as §1

ELF4 = ELF4 (Homo sapiens, UniProt Q99607 1-663); details: protein: recombinant; tags: N-terminal GST; dsDNA, one strand shown
Chain of ELF4 (Q99607 whole entry): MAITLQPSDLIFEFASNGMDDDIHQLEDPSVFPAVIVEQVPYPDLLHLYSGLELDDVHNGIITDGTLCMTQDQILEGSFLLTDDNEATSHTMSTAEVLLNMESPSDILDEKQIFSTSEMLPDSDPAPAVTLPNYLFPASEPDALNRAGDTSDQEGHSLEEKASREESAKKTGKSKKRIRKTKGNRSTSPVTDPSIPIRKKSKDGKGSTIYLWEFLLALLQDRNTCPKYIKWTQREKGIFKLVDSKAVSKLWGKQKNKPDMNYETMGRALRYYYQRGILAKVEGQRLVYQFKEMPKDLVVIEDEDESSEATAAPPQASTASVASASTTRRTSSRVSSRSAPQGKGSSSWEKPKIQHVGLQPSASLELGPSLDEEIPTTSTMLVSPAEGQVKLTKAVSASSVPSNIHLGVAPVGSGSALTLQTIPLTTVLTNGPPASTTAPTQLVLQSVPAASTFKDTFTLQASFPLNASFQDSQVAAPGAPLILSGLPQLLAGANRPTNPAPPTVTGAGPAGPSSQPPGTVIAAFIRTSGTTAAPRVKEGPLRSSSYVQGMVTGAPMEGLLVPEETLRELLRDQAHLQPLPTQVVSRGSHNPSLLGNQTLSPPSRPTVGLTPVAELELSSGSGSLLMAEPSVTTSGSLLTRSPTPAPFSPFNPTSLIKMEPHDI
Outline: as §1

ELK4 = molecular target: T3, ELK4 (Homo sapiens, UniProt P28324-2 1-405); details: protein: recombinant; tags: N-terminal GST; dsDNA, one strand shown
T3 sequence: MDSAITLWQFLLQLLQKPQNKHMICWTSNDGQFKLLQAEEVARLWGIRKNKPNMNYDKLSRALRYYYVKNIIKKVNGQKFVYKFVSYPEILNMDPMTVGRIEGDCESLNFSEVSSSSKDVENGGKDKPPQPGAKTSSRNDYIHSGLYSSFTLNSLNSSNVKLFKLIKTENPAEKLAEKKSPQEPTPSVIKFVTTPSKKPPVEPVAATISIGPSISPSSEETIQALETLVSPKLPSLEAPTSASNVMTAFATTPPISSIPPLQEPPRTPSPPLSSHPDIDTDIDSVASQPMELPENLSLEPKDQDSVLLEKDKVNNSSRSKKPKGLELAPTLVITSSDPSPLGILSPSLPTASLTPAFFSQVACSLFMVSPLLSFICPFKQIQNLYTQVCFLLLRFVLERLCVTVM
Outline: as §1

ETV2 = molecular target: T4, ETV2 (Homo sapiens, UniProt O00321 1-342); details: protein: recombinant; tags: N-terminal GST; dsDNA, one strand shown
T4 sequence: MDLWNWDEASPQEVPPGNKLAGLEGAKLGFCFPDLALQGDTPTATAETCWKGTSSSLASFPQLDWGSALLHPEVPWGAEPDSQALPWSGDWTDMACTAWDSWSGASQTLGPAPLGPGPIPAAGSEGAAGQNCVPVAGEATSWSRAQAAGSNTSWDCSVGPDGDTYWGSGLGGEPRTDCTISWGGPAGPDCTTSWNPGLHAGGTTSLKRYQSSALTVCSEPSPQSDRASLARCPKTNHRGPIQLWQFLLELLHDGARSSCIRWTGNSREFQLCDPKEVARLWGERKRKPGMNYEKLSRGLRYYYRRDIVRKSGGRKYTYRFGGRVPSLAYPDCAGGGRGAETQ
Outline: as §1

CRX = CRX (Homo sapiens, UniProt O43186 1-299); details: protein: recombinant; tags: N-terminal GST; dsDNA, one strand shown
Chain of CRX (O43186 whole entry): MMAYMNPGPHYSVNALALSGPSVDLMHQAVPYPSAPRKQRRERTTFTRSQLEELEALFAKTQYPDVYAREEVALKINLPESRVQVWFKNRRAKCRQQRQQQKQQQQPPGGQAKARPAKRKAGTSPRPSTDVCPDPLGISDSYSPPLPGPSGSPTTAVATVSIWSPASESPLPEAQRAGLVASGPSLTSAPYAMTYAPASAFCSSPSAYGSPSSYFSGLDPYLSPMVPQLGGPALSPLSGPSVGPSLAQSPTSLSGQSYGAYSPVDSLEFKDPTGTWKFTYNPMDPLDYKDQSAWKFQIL
Outline: as §1

ETV1 = ETV1 (Homo sapiens, UniProt P50549 1-477); details: protein: recombinant; tags: N-terminal GST; dsDNA, one strand shown
Chain of ETV1 (P50549 whole entry): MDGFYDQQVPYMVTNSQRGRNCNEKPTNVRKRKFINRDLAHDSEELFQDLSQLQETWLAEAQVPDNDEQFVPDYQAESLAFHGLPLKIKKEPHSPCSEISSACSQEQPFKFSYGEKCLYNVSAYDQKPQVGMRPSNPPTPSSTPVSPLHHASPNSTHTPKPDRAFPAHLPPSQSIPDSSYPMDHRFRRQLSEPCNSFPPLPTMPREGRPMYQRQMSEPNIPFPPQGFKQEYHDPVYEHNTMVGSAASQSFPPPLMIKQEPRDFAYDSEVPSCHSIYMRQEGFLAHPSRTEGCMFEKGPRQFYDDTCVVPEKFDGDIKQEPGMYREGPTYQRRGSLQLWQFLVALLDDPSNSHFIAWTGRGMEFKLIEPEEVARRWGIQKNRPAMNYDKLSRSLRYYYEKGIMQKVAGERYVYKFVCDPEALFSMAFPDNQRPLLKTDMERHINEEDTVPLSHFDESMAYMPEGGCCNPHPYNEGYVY
Outline: as §1

ERF = molecular target: T5, ERF (Homo sapiens, UniProt P50548 1-548); details: protein: recombinant; tags: N-terminal GST; dsDNA, one strand shown
T5 sequence: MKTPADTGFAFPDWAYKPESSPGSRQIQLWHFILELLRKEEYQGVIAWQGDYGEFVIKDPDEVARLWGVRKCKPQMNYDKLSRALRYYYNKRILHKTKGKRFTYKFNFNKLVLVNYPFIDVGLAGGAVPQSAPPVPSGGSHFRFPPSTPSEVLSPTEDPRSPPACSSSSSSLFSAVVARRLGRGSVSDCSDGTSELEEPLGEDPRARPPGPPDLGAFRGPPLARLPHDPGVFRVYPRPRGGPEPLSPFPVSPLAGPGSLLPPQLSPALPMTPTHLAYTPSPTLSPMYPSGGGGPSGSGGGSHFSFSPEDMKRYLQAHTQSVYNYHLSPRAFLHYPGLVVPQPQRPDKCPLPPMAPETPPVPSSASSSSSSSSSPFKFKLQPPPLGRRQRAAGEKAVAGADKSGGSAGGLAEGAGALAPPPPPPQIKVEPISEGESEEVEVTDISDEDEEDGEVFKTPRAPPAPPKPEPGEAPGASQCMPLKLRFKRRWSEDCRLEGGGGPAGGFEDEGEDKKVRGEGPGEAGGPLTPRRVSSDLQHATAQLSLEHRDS
Outline: as §1

ETV3L = molecular target: T6, ETV3L (Homo sapiens, UniProt Q6ZN32 1-361); details: protein: recombinant; tags: N-terminal GST; dsDNA, one strand shown
T6 sequence: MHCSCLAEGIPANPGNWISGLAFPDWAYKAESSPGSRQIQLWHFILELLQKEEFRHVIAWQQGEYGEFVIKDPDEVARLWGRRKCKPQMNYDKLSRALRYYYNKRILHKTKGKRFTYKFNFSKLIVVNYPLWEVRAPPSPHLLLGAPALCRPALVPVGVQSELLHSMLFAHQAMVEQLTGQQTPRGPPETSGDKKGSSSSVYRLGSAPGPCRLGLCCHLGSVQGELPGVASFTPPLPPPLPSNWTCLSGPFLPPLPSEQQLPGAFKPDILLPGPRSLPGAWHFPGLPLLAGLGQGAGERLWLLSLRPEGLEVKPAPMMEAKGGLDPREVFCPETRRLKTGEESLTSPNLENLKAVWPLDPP
Outline: as §1

ETS2 = molecular target: T7, ETS2 (Homo sapiens, UniProt P15036 1-469); details: protein: recombinant; tags: N-terminal GST; dsDNA, one strand shown
T7 sequence: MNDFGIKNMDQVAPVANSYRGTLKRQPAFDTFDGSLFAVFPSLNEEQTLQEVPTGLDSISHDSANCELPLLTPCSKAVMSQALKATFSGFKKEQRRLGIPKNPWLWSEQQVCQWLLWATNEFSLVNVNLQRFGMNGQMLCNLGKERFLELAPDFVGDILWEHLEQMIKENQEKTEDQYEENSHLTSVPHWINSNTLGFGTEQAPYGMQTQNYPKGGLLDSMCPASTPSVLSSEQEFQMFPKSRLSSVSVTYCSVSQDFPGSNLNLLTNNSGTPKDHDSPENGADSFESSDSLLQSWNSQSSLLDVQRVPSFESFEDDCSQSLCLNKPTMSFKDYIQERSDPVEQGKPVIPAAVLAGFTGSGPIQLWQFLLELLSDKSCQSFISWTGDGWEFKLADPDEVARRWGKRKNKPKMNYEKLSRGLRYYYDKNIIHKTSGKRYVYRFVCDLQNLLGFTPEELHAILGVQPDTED
Outline: as §1

SPDEF = molecular target: T8, SPDEF (Homo sapiens, UniProt O95238 1-335); details: protein: recombinant; tags: N-terminal GST; dsDNA, one strand shown
T8 sequence: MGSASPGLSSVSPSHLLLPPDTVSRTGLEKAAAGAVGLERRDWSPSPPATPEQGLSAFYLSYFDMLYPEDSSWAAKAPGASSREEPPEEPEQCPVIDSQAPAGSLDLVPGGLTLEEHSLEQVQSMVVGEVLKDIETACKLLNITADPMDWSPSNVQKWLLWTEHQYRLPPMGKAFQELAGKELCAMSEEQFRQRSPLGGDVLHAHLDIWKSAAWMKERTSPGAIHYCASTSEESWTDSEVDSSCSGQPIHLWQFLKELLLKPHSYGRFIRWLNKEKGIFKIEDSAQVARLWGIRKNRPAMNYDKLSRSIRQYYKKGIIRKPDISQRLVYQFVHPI
Outline: as §1

ETV7 = molecular target: T9, ETV7 (Homo sapiens, UniProt Q9Y603 1-341); details: protein: recombinant; tags: N-terminal GST; dsDNA, one strand shown
T9 sequence: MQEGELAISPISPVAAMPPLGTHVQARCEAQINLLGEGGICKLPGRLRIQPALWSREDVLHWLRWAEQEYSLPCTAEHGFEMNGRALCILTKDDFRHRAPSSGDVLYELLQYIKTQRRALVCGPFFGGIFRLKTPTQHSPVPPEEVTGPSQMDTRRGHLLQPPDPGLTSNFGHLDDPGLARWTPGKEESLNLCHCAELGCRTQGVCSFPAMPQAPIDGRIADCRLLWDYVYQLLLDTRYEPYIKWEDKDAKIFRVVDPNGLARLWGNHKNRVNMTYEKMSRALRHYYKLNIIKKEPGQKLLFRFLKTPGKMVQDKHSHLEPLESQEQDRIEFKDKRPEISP
Outline: as §1

ELF5 = molecular target: T10, ELF5 (Homo sapiens, UniProt Q9UKW6-2 1-255); details: protein: recombinant; tags: N-terminal GST; dsDNA, one strand shown
T10 sequence: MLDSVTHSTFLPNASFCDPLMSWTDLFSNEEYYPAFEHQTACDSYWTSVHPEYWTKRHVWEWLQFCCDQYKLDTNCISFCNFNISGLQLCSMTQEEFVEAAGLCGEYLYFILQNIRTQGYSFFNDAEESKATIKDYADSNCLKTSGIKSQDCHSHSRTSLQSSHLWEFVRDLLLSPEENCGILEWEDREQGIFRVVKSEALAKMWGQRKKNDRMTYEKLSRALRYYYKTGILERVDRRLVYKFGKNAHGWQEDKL
Outline: as §1

ETV3 = molecular target: T11, ETV3 (Homo sapiens, UniProt P41162-2 1-143); details: protein: recombinant; tags: N-terminal GST; dsDNA, one strand shown
T11 sequence: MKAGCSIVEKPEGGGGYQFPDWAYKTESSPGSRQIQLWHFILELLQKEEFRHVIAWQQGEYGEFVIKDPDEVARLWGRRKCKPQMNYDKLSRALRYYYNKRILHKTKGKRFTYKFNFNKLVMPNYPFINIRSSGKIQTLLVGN
Outline: as §1

ETV6 = ETV6 (Homo sapiens, UniProt P41212 1-452); details: protein: recombinant; tags: N-terminal GST; dsDNA, one strand shown
Chain of ETV6 (P41212 whole entry): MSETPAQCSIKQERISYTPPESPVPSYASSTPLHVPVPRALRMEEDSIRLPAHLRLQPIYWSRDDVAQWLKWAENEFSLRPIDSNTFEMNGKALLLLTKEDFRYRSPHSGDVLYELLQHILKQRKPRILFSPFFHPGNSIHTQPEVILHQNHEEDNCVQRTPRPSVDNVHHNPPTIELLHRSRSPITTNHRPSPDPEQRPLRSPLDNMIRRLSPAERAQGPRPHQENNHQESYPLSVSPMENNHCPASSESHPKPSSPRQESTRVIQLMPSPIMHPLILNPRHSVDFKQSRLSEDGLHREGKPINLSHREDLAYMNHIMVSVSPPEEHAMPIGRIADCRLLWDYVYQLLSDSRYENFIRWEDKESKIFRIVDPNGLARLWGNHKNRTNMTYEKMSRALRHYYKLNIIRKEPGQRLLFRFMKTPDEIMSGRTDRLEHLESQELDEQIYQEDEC
Outline: as §1

Sequence | binding signal (FEV) | binding signal (ETV5) | binding signal (HSF1) | binding signal (SPIC) | binding signal (ELF4) | binding signal (ELK4) | binding signal (ETV2) | binding signal (CRX) | binding signal (ETV1) | binding signal (ERF) | binding signal (ETV3L) | binding signal (ETS2) | binding signal (SPDEF) | binding signal (ETV7) | binding signal (ELF5) | binding signal (ETV3) | binding signal (ETV6)
TGATTT | 1.26 fold enrichment (6-mer frequency, TF over GST control) | 1.27 fold enrichment (6-mer frequency, TF over GST control) | 1.27 fold enrichment (6-mer frequency, TF over GST control) | 1.39 fold enrichment (6-mer frequency, TF over GST control) | 1.23 fold enrichment (6-mer frequency, TF over GST control) | 1.2 fold enrichment (6-mer frequency, TF over GST control) | 1.29 fold enrichment (6-mer frequency, TF over GST control) | 1.35 fold enrichment (6-mer frequency, TF over GST control) | 1.31 fold enrichment (6-mer frequency, TF over GST control) | 1.17 fold enrichment (6-mer frequency, TF over GST control) | 1.29 fold enrichment (6-mer frequency, TF over GST control) | 1.28 fold enrichment (6-mer frequency, TF over GST control) | 1.21 fold enrichment (6-mer frequency, TF over GST control) | 1.24 fold enrichment (6-mer frequency, TF over GST control) | 1.23 fold enrichment (6-mer frequency, TF over GST control) | 1.24 fold enrichment (6-mer frequency, TF over GST control) | 1.23 fold enrichment (6-mer frequency, TF over GST control)
TATTAG | 1.02 fold enrichment (6-mer frequency, TF over GST control) | 1.04 fold enrichment (6-mer frequency, TF over GST control) | 1.42 fold enrichment (6-mer frequency, TF over GST control) | 1.13 fold enrichment (6-mer frequency, TF over GST control) | 1.05 fold enrichment (6-mer frequency, TF over GST control) | 1.04 fold enrichment (6-mer frequency, TF over GST control) | 1.23 fold enrichment (6-mer frequency, TF over GST control) | 1.94 fold enrichment (6-mer frequency, TF over GST control) | 1.12 fold enrichment (6-mer frequency, TF over GST control) | 1 fold enrichment (6-mer frequency, TF over GST control) | 1.04 fold enrichment (6-mer frequency, TF over GST control) | 1.06 fold enrichment (6-mer frequency, TF over GST control) | 1.06 fold enrichment (6-mer frequency, TF over GST control) | 1.03 fold enrichment (6-mer frequency, TF over GST control) | 1.06 fold enrichment (6-mer frequency, TF over GST control) | 1.05 fold enrichment (6-mer frequency, TF over GST control) | 1.05 fold enrichment (6-mer frequency, TF over GST control)
GAAAGA | – | 1.04 fold enrichment (6-mer frequency, TF over GST control) | 1.4 fold enrichment (6-mer frequency, TF over GST control) | 1.05 fold enrichment (6-mer frequency, TF over GST control) | 1.07 fold enrichment (6-mer frequency, TF over GST control) | 1.01 fold enrichment (6-mer frequency, TF over GST control) | 1.07 fold enrichment (6-mer frequency, TF over GST control) | 1.01 fold enrichment (6-mer frequency, TF over GST control) | 1.03 fold enrichment (6-mer frequency, TF over GST control) | – | 1.03 fold enrichment (6-mer frequency, TF over GST control) | 1.02 fold enrichment (6-mer frequency, TF over GST control) | – | 1.1 fold enrichment (6-mer frequency, TF over GST control) | – | 1.01 fold enrichment (6-mer frequency, TF over GST control) | 1.09 fold enrichment (6-mer frequency, TF over GST control)
